The inhibition is the relative decrease from the control value, in per cent.

Results on 49 compounds are retold here after ChEMBL document CHEMBL3433997, “St. Jude Leishmania screening dataset” (2016).

Structures are written as SMILES.

Type in all cases: functional
Assay [1] addresses Solute carrier family 2, facilitated glucose transporter member 1 (Homo sapiens) (UniProt P11166). Kind of assay: ST_JUDE_LEISH: Cytotoxicity at 2uM final concentration against transgenic Leishmania Mexicana promastigotes LmGLUT1 that are glucose transport deficient and complemented with the human glucose transporter GLUT1. Activity is measured by DNA content using SYBR green in vitro.

In assay [2] the target is Hexose transporter 1 (Plasmodium falciparum) (UniProt O97467). In words: ST_JUDE_LEISH: Cytotoxicity at 2uM final concentration against transgenic Leishmania Mexicana promastigotes LmPfHT that are glucose transport deficient and complemented with the Plasmodium falciparum hexose transporter. Activity is measured by DNA content using SYBR green in vitro.
The target in assay [3] is Glucose transporter (Leishmania mexicana) (UniProt O61059). Kind of assay: ST_JUDE_LEISH: Cytotoxicity at 2uM final concentration against transgenic Leishmania Mexicana promastigotes LmGT2 that are glucose transport deficient and complemented with the L. Mexicana glucose transporter 2. Activity is measured by DNA content using SYBR green in vitro.

Sequence of Solute carrier family 2, facilitated glucose transporter member 1 (Homo sapiens) (P11166 whole entry): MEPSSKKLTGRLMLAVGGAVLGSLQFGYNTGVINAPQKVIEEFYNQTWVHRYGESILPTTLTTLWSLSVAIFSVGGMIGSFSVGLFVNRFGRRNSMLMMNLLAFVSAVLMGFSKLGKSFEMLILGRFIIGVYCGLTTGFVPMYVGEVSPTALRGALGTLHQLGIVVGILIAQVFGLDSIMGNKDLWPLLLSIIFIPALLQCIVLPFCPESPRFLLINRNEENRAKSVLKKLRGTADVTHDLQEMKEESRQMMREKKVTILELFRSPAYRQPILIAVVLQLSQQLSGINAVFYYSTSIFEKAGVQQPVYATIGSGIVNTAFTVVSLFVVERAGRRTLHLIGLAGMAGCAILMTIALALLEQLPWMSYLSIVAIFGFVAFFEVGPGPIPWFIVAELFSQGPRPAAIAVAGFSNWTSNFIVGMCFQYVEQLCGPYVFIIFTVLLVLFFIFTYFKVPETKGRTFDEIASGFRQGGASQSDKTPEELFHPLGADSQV

As to `Cc1ccc(O)c(CN2CCCC(COC(c3ccc(F)cc3)c3ccc(F)cc3)C2)c1` (configuration not stated), the figures for the inhibition in assay [1], in assay [2] and in assay [3] were 2.33%, -0.35% and -4.12%, respectively.
`Cc1ccc(Cc2c(C)nc3nc(N)nc(N)c3c2C)cc1`: the figures for the inhibition in assay [1], in assay [2] and in assay [3] were 69.9%, 73.4% and 54.4%, respectively.
`Cc1cccc2nc(-c3cccc(-c4ccc(C(=O)NCc5ccccc5S(C)(=O)=O)cc4)c3)[nH]c12`: the inhibition in assay [1] was 4.92%; in assay [2], 3.13%; in assay [3] it was 2.53%.
In the case of `COc1ccc(CN(C)CCCc2ccc(NC(=O)c3cccc4c(=O)c5cccc(F)c5[nH]c34)cc2)cc1OC`, the results for the inhibition in assay [1], in assay [2] and in assay [3] were 14.2%, 9.74% and 10.1%, respectively.
As for `COc1ccc(Cn2c(N3CCN(S(=O)(=O)c4ccc(OC)cc4)CC3)nc3c2c(=O)n(CC2CC2)c(=O)n3CC2CC2)cc1`, the results for the inhibition in assay [1], in assay [2] and in assay [3] were 0.89%, -0.86% and -1.39%, respectively.
As to `CCC[C@@H]([C@@H](CC1CCCCC1)C(=O)N[C@H](C(=O)Nc1nccs1)C(C)(C)SC)N(O)C=O`, the inhibition in assay [1] was determined as 9.33%; in assay [2] it was 8.98%; in assay [3], 8.5%.
Regarding `CN1CCCC1CCNC(=O)[C@H](CC1CCCCC1)NC(=O)c1ccc(O)c(-c2ccc(Cl)c(Cl)c2)c1` (some centres not stated), the values for the inhibition in assay [1], in assay [2] and in assay [3] were 8.26%, 10.3% and 6.63%, respectively.
On to `CCN(CCCN1CCCCC1)c1cc(C)nc(Nc2cccc(C(F)(F)F)c2C)n1`, for which the inhibition was -0.36% in assay [1], 1.74% in assay [2] and 0.96% in assay [3].
In the case of `COc1ccc(NC(=O)c2cc(NC(=O)C3(N)CC3)c(=O)n(Cc3ccc(C(N)=O)cc3)c2)cc1`, the inhibition in assay [1] is 0.5%; in assay [2] it was 3.44%; in assay [3] it was 2.12%.
On to `O=C(C=Cc1ccccc1)Nc1ccc(C#CC=Cc2ccc(NC(=O)C=Cc3ccccc3)cc2)cc1`, for which the inhibition in assay [1] turned out to be 2.7%; in assay [2], 2.84%; in assay [3] it was 2.16%.
Turning to `COc1ccc2c(CNCCCCCCNCc3c(OC)ccc4cc(OC)ccc34)c(OC)ccc2c1`, the figures for the inhibition in assay [1], in assay [2] and in assay [3] were 109%, 107% and 112%, respectively.
Turning to `O=C(NCCCCN1CCC2c3cccc(O)c3CCC21)c1ccc(-c2ccccc2)cc1` (configuration not stated), the inhibition in assay [1] came to 6.05%; in assay [2] it was 5.38%; in assay [3] it was 3.69%.
`COc1cccc(C2(c3cccc(OC)c3)N=C(N)N(CCCc3ccccc3)C2=O)c1`: the results for the inhibition in assay [1], in assay [2] and in assay [3] were -0.49%, -0.23% and -2.44%, respectively.
For `CCCOc1ccccc1-c1nc2[nH]c3c(c2c(=O)[nH]1)CCN(C)C3`, the figures for the inhibition in assay [1], in assay [2] and in assay [3] were -1.19%, -0.54% and -1.12%, respectively.
Regarding `CN1CCN(Cc2ccc(-c3cc4nccc(Nc5ccc(Oc6ccccc6)cc5)c4cc3Cl)o2)CC1`, the values for the inhibition in assay [1], in assay [2] and in assay [3] were 1.96%, 2.5% and 2.69%, respectively.
Turning to `O=C1CC(C(=O)O)CC(=O)N1`, the inhibition in assay [1] was -3.7%; in assay [2] it was -2.75%; in assay [3], -0.61%.
As to `N=c1sc2ccccc2n1CC(O)c1ccc(Cl)c(Cl)c1` (configuration not stated), the inhibition in assay [1] was -1.41%; in assay [2], 1.26%; in assay [3] it was 0.57%.
On the same counts, the results for `COc1cccc(-c2cccc(-c3ccc(NC(=O)c4ccc([N+](=O)[O-])o4)cc3)n2)c1` are 66.2%, 59.8% and 23.3%.
Turning to `Nc1ncc(-c2cccc(CCN3CCOCC3)c2)cc1-c1nc2cc(Br)ccc2[nH]1`, the inhibition in assay [1] was 14%; in assay [2] it was 9.95%; in assay [3] it was 11.8%.
The corresponding values for `CS(=O)(=O)c1ccc(-c2cc(C(F)(F)F)nc(N[C@@H]3CCCC[C@H]3OCc3ccccc3)n2)cc1` are 1.33%, 1.84% and 1.66%.
In the case of `CC(C)(CNCCOc1ccc(Cl)cc1)c1nc(-c2ccnc(N)n2)c(-c2ccc(Cl)c(O)c2)[nH]1`, the inhibition is 2% in assay [1], 1.8% in assay [2] and 0.27% in assay [3].
The corresponding values for `CC1CCCCN1CCCNc1nc(NCc2ccccc2)c2ccccc2n1` (configuration not stated) are 23.1%, 31.8% and 10.2%.
As to `Cc1ccc(Nc2nc(N/N=C/c3cc4c(cc3Br)OCO4)nc(Nc3ccc([N+](=O)[O-])cc3)n2)cc1C`, the inhibition in assay [1] was found to be 1.58%; in assay [2], 2.19%; in assay [3] it was 4.71%.
Consider `CCCc1cc(C(=O)N[C@@H](Cc2ccccc2)[C@H](O)CNC(C)C)c(F)c(N2CCCC2=O)c1`, for which the inhibition in assay [1] was -2.2%; in assay [2] it was -0.79%; in assay [3] it was -0.74%.
For the compound `Cc1ccc(NC(=O)Nc2ccc(Cl)c(C(F)(F)F)c2)cc1-c1ccc(C(=O)NCCN2CCOCC2)cc1`, the inhibition turned out to be 8.1% in assay [1], 5.32% in assay [2] and 5.24% in assay [3].
`CCCCCNC(=N)c1ccc(OCCCCCOc2ccc(C(=N)NCCCCC)cc2)cc1`: the inhibition in assay [1] worked out at 19.6%; in assay [2], 25.9%; in assay [3], 5.15%.
Take `CC(C)C1C(O)=C(c2ccc3ccccc3c2)C(=O)N1CC1CCCCC1` (configuration not stated): the inhibition was 1.23% in assay [1], 1.04% in assay [2] and -8.52% in assay [3].
Turning to `Oc1ccc(-c2ccccc2)cc1CN1CCCCC1`, the values for the inhibition in assay [1], in assay [2] and in assay [3] were 4.4%, 5.51% and -0.56%, respectively.
As for `COc1ccc(-c2cccc(NC(=O)c3cccc(Cl)c3)c2)cc1CN1CCNCC1`, the inhibition was 2.8% in assay [1], 2.6% in assay [2] and -0.77% in assay [3].
`COc1ccc(Nc2nccc(N3CCC(NC(=O)c4cc5ccccc5s4)C3)n2)cc1` (configuration not stated): the inhibition was -3.12% in assay [1], 1.28% in assay [2] and -1.61% in assay [3].
`CCC(=O)c1c(C)n(-c2ncnc3c2nc(C)n3-c2ccc(C)cc2C)c2ccccc12`: the inhibition is 4.6% in assay [1], 1.9% in assay [2] and 3.62% in assay [3].
Take `c1ccc(CCNc2ncnc3c2[nH]c2ccccc23)cc1`: the figures for the inhibition in assay [1], in assay [2] and in assay [3] were 3.67%, 11.6% and 3.69%, respectively.
`O=C(C=Cc1cn(-c2ccccc2)nc1-c1ccccc1)N1CCN(c2ccncc2)CC1`: the inhibition was 5.75% in assay [1], 5.64% in assay [2] and 4.62% in assay [3].
For the compound `COc1ccc2nccc([C@H](O)CN3CCC(NCc4ccc5c(c4C)OCCO5)CC3)c2n1`, the figures for the inhibition in assay [1], in assay [2] and in assay [3] were 41%, 59.7% and 69.1%, respectively.
Regarding `N=C(N)NN=Cc1c2ccccc2c(Cl)c2ccc(Cl)cc12`, the inhibition in assay [1] stood at 107%; in assay [2] it was 106%; in assay [3], 104%.
For `CN(C)c1ccc(-c2ccc(C(=O)NC3CCN(Cc4ccc(F)cc4)CC3)s2)cc1`, the inhibition was 5.83% in assay [1], -1.68% in assay [2] and 3.76% in assay [3].
`COc1ccc2ncc(F)c([C@H](O)CN3CCC(NCc4ccc5c(c4)OCCO5)CC3)c2c1`: the inhibition in assay [1] was 4.19%; in assay [2] it was 2.23%; in assay [3], 1.28%.
The corresponding values for `COc1ccc2c(c1C1CCN(CCCCNC(=O)c3ccc(-c4ccc(Cl)cn4)cc3)CC1)CCCC2` are 2.21%, 2.74% and 3.95%.
As to `CCC(C)Oc1ccc(CCCON2C(N)=NC(N)=NC2(C)C)cc1` (configuration not stated), the inhibition was found to be 12.6% in assay [1], 20.2% in assay [2] and 13.8% in assay [3].
Turning to `O=C(c1cccs1)N1CCN(c2ccc([N+](=O)[O-])c(NC3CC3)c2)CC1`, the values for the inhibition in assay [1], in assay [2] and in assay [3] were 1.35%, 0.57% and 1.6%, respectively.
The corresponding values for `COc1ccc2nccc([C@@H](O)CN3CCC(NCc4ccc5cccc(O)c5n4)CC3)c2n1` are 5.63%, 11.5% and 0.77%.
As for `COc1ccc2ncc(C#N)c(CCN3CCC(NCc4ccc5c(c4)NC(=O)CO5)CC3)c2c1`, the inhibition in assay [1] was determined as 12.7%; in assay [2], 9.55%; in assay [3], 8.73%.
For `O=C(Cn1c(CCc2cccc(F)c2F)nc(=O)c2ccccc21)N(CCCN1CCCC1)Cc1ccc(-c2ccc(C(F)(F)F)cc2)cc1`, the inhibition in assay [1] was 8.01%; in assay [2] it was 7.63%; in assay [3] it was 9.22%.
As to `CCn1c(Sc2ccc(C#N)c([N+](=O)[O-])c2)nnc1-c1ccc(OC)cc1`, the inhibition is 2.25% in assay [1], 4.95% in assay [2] and 2.61% in assay [3].
Turning to `COc1ccc2nc(Nc3nc(-c4ccccn4)cs3)sc2c1`, the inhibition in assay [1] is 11.7%; in assay [2] it was 16%; in assay [3], 5.62%.
With `CC(=NNC(S)=NCCc1ccccn1)c1ccccn1`, the inhibition in assay [1] was determined as 7.78%; in assay [2], 4.39%; in assay [3] it was 6.19%.
For the compound `O=C(NCc1ccc(Cl)c(Cl)c1)[C@H]1CNCCN1C(=O)c1ccccc1`, the figures for the inhibition in assay [1], in assay [2] and in assay [3] were 2.83%, 1.69% and 2.44%, respectively.
The corresponding values for `Cc1cc(-c2cnc(N)c(-c3ccc(N4CCN(C)CC4)nc3)c2)cc(C)c1O` are 1.2%, 0.69% and 0.74%.
For the compound `O=C(Nc1cccc2ccccc12)N1CCC(NS(=O)(=O)c2cccc(C(F)(F)F)c2)CC1`, the inhibition came to 0.57% in assay [1], 0.62% in assay [2] and 0.91% in assay [3].
